Compound activity (PubChem)
HCV inh: qHTS Assay for Inhibitors of Hepatitis C Virus (HCV) | Huh7.5.1 HCVcc-Cre infection, luciferase reporter, 44 h | Potency, µM (highest dose often 41.8 µM), without a hit: at the top dose activity change, negative = inhibition, usual class: inhibitors | actives 3.4% (n = 340,000) | AID 651820, 2012; active means well fitted inhibition curve with a large enough effect; inconclusive means small, poorly fitted or top-dose-only effect, or another doubt; inactive means no such curve, though single readings can be large or run the other way; further: potency means the concentration at half of the fitted maximal effect
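Cells seeded at 1,000/well and cultured 4 h, then compounds added followed by HCVcc-Cre virus (~0.5 moi). After 44 h further culture, luciferase substrate was added, plates held 15 min at room temperature, and luminescence read for 15 sec.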
Vaccinia Venus: qHTS for Stage-Specific Inhibitors of Vaccinia Orthopoxvirus: Venus Reporter Primary qHTS | Vaccinia virus Venus reporter expression, fluorescence | Potency, µM (doses to about 36.5 µM), for the others: top-dose activity change, negative = inhibition, most hits filed as inhibitors | actives 0.46% (n = 330,000) | AID 720580, 2013; calls by dose curve; tested in A549 cells; further: potency means the concentration at half of the fitted maximal effect; nearly all actives have a fitted effect of over 30% in size
FMDV inh: High Throughput Screening for Foot and Mouth Disease Virus Antivirals; Potency, µM (doses to about 57.9 µM), for inactives: at the highest dose activity change, negative = inhibition, hits mostly inhibitors; actives 1.2% (n = 410,000); FMDV antiviral cell-based qHTS; AID 1159524, 2015; calls by dose curve; tested in HEK293T cells; further: read-out not given here; potency means the concentration at half of the fitted maximal effect; nearly all actives have a fitted effect of over 45% in size
HCMV antiviral: qHTS Assay for inhibitors of the human cytomegalovirus (HCMV); activity change, negative = inhibition, % at 57.5 µM; HFF cells, HCMV-luciferase reporter, 72 h; active compounds read low; actives 4.5% (n = 410,000); AID 1259415, 2018; in the data active means activity change below about -60%; inconclusive means no clear call, values can overlap the other calls; inactive means above about -39%
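Two-dose cell screen: HFF monolayers treated with compounds and infected with luciferase-expressing HCMV at 1 PFU/cell, 72 h at 37C, then lysed for luciferase measurement.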
Vaccinia mCherry: qHTS for Stage-Specific Inhibitors of Vaccinia Orthopoxvirus: mCherry Reporter Primary qHTS | Vaccinia virus mCherry reporter infection, fluorescence | Potency, µM (top dose mostly 36.5 µM), for inactives: top-dose activity change, negative = inhibition, usual class: inhibitors | actives 0.63% (n = 310,000) | AID 720579, 2013; calls by dose curve; tested in A549 cells; further: potency means the concentration at half of the fitted maximal effect; nearly all actives have a fitted effect of over 35% in size
An asterisk follows results filed as active; i = inactive; ? = inconclusive; / = not tested or not shown; [ ] = dose if it differs, or a comment. Most compounds without a hit are left out; they make up all but 7.3% or so of the library. On the % scale 0 is the no-effect control and ±100 the full control effect.

SMILES | HCV inh | Vaccinia Venus | FMDV inh | HCMV antiviral | Vaccinia mCherry
COc1ccc(CC(=O)Nc2cccc(/C(C)=N/NC(=O)C3(C)CC3(Br)Br)c2)cc1 (configuration not stated) | 10µM* | / | -21% | 28 | /
C=CCNc1nc(N)c(C(=C(C#N)C#N)c2ccc(Br)cc2)s1 | ? | ? | 5.6µM* | ? | -24%
COc1ccc(/C=C2\SC(=S)N(CCC(=O)Nc3ccc(C(=O)O)cc3)C2=O)cc1 | 10% | / | 49% | 19 | /
Cn1nc(CC(=O)Nc2ccc3c(c2)OCCO3)c2ccccc2c1=O | 6.3µM* | -30% | ? | -25 | /
CCN(C)C(=O)C1=COC2=NC(=O)N(Cc3ccccc3C(F)(F)F)CCN12 | / | / | / | -2 | /
Cc1cc(C)c2c(n1)SCCN2C(=O)Nc1ccc(C(=O)Nc2cc(Cl)ccc2C)cc1 | / | -7% | -10% | ? | -14%
Cc1oc(-c2ccccc2NC(=O)c2ccsc2)nc1CN(C)Cc1ccc2c(c1)CCCN2C | / | -12% | 3% | / | -2%
COCCNC(=O)c1ccc2c(c1)nc(C)n2-c1cccc(F)c1 | 27% | -13% | 14% | 1 | -3%
Cc1ccc(S(=O)(=O)NCCSc2nnnn2-c2ccc(C(N)=O)cc2)cc1 | -1% | -10% | -1% | -39 | -14%
O=C(NC(=S)Nc1ccccc1N1CCCCC1)c1ccco1 | ? | 0% | 22µM* | -71* | i
COc1cccc2cc(C(=O)N3CCc4ccccc43)c(=O)oc12 | 21% | -7% | 8% | -71* | -15%
O=C(Nc1ccc(N2CCCCC2)c(Cl)c1)c1ccc(N2CCOCC2)c([N+](=O)[O-])c1 | ? | ? | / | -80* | -19%
CC(=O)/C=C/c1ccc2ccccc2n1 | ? | ? | ? | -84* | /
COc1ccc(OC)c(C2CC(=O)Nc3c2c(=O)[nH]c2nc4ccccc4n32)c1 (configuration not stated) | / | 19% | -20% | 18 | 2%
S=C(NCCc1ccccc1)Nc1ccccc1N1CCOCC1 | -10% | -14% | 0% | -21 | -11%
COc1ccc(-c2csc(N(CCCN(C)C)C(=O)c3ccc(C)cc3)n2)cc1 | 25µM* | ? | 11% | -22 | -12%
CN(C)c1ccc(Nc2ncnc3ccc(Br)cc23)cc1 | -17% | / | 5% | -76* | /
O=C(C[n+]1cccc2ccccc21)c1ccc([N+](=O)[O-])cc1 | 11µM* | 2% | -17% | -13 | -15%
COC(=O)c1cc(=O)nc(NN=Cc2ccccc2O)s1 | / | / | / | -26 | /
O=C(Nc1ccc(Oc2ccc(Br)cc2)cc1)C1=CC=CN2CCS(=O)(=O)N=C12 | 18% | / | ? | ? | /
Cc1nc2ncccn2c1-c1csc(NCc2ccco2)n1 | ? | -20% | 35µM* | 162 | -12%
COC(=O)CCCN1C(=O)c2cccc3cccc(c23)C1=O | -5% | -7% | 39% | -11 | -18%
O=C(c1ccco1)N1CCN(c2ncnc3c2nnn3Cc2ccccc2Cl)CC1 | ? | -29% | ? | -32 | -11%
Cc1ccc(Sc2cc(C)nc(-c3ccccn3)n2)cc1 | ? | -5%[7.34 µM] | 41% | -76* | -10%[7.34 µM]
C/C(=N\Nc1nc2ccccc2s1)c1ccc(Br)s1 | 11µM* | -10% | ? | -20 | -19%
SMILES | HCV inh | Vaccinia Venus | FMDV inh | HCMV antiviral | Vaccinia mCherry
CNc1nc(-c2ccccn2)nnc1-c1ccccc1 | ? | ? | 18% | -105* | ?
NS(=O)(=O)c1cccc(NC(=O)COC(=O)Cc2ccc(S(=O)(=O)N3CCOCC3)s2)c1 | 12% | -2% | -22% | -12 | -15%
CN1CCN(CCCNC(=O)c2ccc(/C=C3/Sc4ccccc4N(Cc4cccc(Cl)c4)C3=O)cc2)CC1 | ? | / | -15% | ? | /
Oc1ccc(C[C@H]2CNCCN2CCc2cc(C(F)(F)F)cc(C(F)(F)F)c2)cc1 | ? | -28% | -24% | 12 | -13%
O=C(O)c1cnn(-c2nc(-c3cccc([N+](=O)[O-])c3)cs2)c1C(F)(F)F | -3% | / | 4% | -94* | /
C[C@]12c3[nH]c4ccc(Cl)cc4c3CCN1C(=O)[C@@H](CC(=O)NCCC1=CCCCC1)C[C@@H]2C(=O)N1CCOCC1 | 11µM* | ? | -19% | -23 | ?
O=C(Nc1nc2ccccc2[nH]1)c1cc(F)cc(F)c1 | 3% | -3% | 18% | 10 | -12%
Cc1cc(N2CCN(C(c3ccccc3)c3ccccc3)CC2)n2ncnc2n1 | 1% | -2% | ? | -97* | -15%
COc1cc(OC)c2c(-c3cccc(-c4ccc(NC(C)=O)cc4)c3)cc(=O)oc2c1 | ? | ? | 4% | ? | ?
O=S1(=O)NC[C@]23C[C@H](c4ccc(F)cc4)[C@@H](C[C@@H]21)O3 | 11% | -2% | 18% | -102* | i
COc1cc2c(cc1OC)C(c1ccc(Cl)cc1)=NCC2 | -6% | / | -13% | 18 | /
O=C(Cc1cccs1)N1CCN(c2nc(-c3ccc(Cl)cc3)cs2)CC1 | ? | / | ? | -108* | /
CCOC(=O)C(C(=O)OCC)C(C(=O)OCC)N1CCOCC1 (configuration not stated) | ? | 0% | 32µM* | -105* | i
Cc1ccc(OCCCCNC2CCCCC2)c(C)c1 | 13µM* | / | ? | -37 | /
CC(=O)c1c(C(C)=O)c(C)n(NC(=O)c2ccc(Cl)cc2)c1C | 3% | / | -11% | -19 | /
c1ccc(CNc2ncnc3c2oc2ccccc23)nc1 | -5% | / | 26% | 70 | /
COc1cc2c(cc1O)CC[C@@H]1[C@@H]2CC[C@]2(C)[C@@H](O)CC[C@@H]12 | ? | -25% | -21% | / | -4%
CCCC1=Nc2cc(C(=O)NCCc3ccccc3)ccc2Sc2ccc(C)cc21 | / | ? | -2% | -67* | -7%
CC(Oc1ccccc1)C(=O)Nc1ccc(C(=O)OCc2cc(=O)n3ccsc3n2)cc1 (configuration not stated) | / | -3% | 25µM* | 6 | -8%
CCN(c1cc(C)cc(C)c1)S(=O)(=O)c1nnc(NC(=O)C(C)C)s1 | -9% | -21% | 13% | -77* | -5%
COc1ccccc1Nc1nc(C)cs1 | 4% | 11% | 18% | 11 | -15%
CCOc1cc(/C=C2\C(=O)N(CCc3ccc(OC)c(OC)c3)C(C)=C2C(=O)OC)ccc1O | -1% | -3% | 20µM* | -22 | i
COc1ccc([N+](=O)[O-])cc1NC(=S)NC(NC(=O)C(c1ccccc1)c1ccccc1)C(Cl)(Cl)Cl (configuration not stated) | ? | ? | ? | -106* | ?
COc1ccc(/C=C/C(=O)OCC(=O)Nc2cccc(S(=O)(=O)NC3=NCCCCC3)c2)cc1 | -11% | -6% | -10% | 11 | -28%
COc1ccc(CCNC(=O)CNCC2CCCCC2)cc1OC | -1% | / | -16% | -7 | /
COc1ccc(Cn2c(SCc3ccc(C)cc3)nc3cc(OC)c(OC)cc3c2=N)cc1Cl | ? | -17% | 35µM* | -99* | -18%
CCN1C(=O)C(=O)N(CC(=O)N2CCN(c3ccccc3)CC2)C1=O | -4% | -10% | -7% | -21 | -27%
CCN(CC)C(=O)C1CCN(c2cc(C)nc3c(-c4ccc(OC)c(OC)c4)c(C)nn23)CC1 | / | -6% | -23% | 16 | -11%
Cc1cc(=O)n(CC(=O)N2CCN(c3ccccc3F)CC2)c2c1c(C)nn2C | / | -2%[7.34 µM] | ? | -60* | -6%[7.34 µM]
